Active and inactive are the calls of the source. The rule behind the calls is not given here.
Tested on: HIV-1 nucleocapsid protein NCp7 (binding to TG oligonucleotide)
Experiment: HIV Nucleocapsid (AID 346);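 note: potency is for inhibitors that block NC binding and lower polarization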
Settings: HIV-1 NC / fluorescein-TGTGTGTG probe, fluorescence polarization
Procedure, shortened: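 Reagents dispensed (10 nM TG4xF, 100 nM HIV-1 NC), plates spun, compounds pin-transferred, then incubated 1 hr at room temperature before FP imaging. Buffer: Hepes pH 7.5, 250mM NaCl, 1uM ZnCl2, 100 uM TCEP, 5 mM 2-mercaptoethanol.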
Potency is the fitted concentration of half-maximal effect.

| Compound | Potency |
| --- | --- |
| CCNc1ncc2nc(-c3cccs3)c(=O)n(-c3ccc(OC)cc3)c2n1 | 4.09 µM (active) |
| CC(C)CN1CCC2(CC1)CCN(C(=O)c1cc(C(F)(F)F)cc(C(F)(F)F)c1)CC2 | > 20 µM (inactive) |
| O=C(c1ccco1)N1CCC2(CC1)CCN(c1ccccc1)CC2 | > 20 µM (inactive) |
| CN(C)c1ncc2nc(-c3cccs3)c(=O)n(C[C@H]3CCCO3)c2n1 | > 20 µM (inactive) |
| COc1ccc2[nH]cc(CCNc3ccnc(-c4ccccc4C(F)(F)F)n3)c2c1 | > 20 µM (inactive) |
| COCCn1c(=O)c(-c2cc(F)cc(F)c2)nc2cnc(OCc3ccccc3)nc21 | > 20 µM (inactive) |
| COc1cccc(Cn2c(=O)c(C)nc3cnc(Nc4cccc(OC)c4)nc32)c1 | > 20 µM (inactive) |
| COc1ccccc1CCn1c(=O)c(CCc2ccccc2)nc2cncnc21 | > 20 µM (inactive) |
| N#CCCn1c(=O)c(-c2ccc(F)cc2)nc2cnc(OCc3ccccc3)nc21 | > 20 µM (inactive) |
| Cc1noc(C)c1C(=O)N1CCC[C@@]2(CCN(c3ncccn3)C2)C1 | > 20 µM (inactive) |
| CS(=O)(=O)N1CCC2(CCCN(C(c3ccccc3)c3ccccc3)C2)CC1 | > 20 µM (inactive) |
| Cc1noc(C)c1C(=O)N1CCC2(CC1)CCN(c1cccc(-c3ccccc3)c1)CC2 | > 20 µM (inactive) |
| Cn1cccc1C(=O)N1CCC2(CCN(C(=O)Nc3cccc(F)c3)CC2)CC1 | > 20 µM (inactive) |
| Cc1cnc(CNc2ccnc(-c3cccnc3)n2)cn1 | > 20 µM (inactive) |
| O=C(Oc1ccccc1)N1CCC[C@@]2(CCN(c3ccncc3)C2)C1 | > 20 µM (inactive) |
| O=C(Nc1ccccc1)N1CC2(CCN(C(=O)c3cc(C(F)(F)F)cc(C(F)(F)F)c3)CC2)C1 | > 20 µM (inactive) |
| COCCNc1ncnc2ccc(-c3ccccc3CN(C)C)cc12 | > 20 µM (inactive) |
| CC(=O)NCCNc1ncnc2ccc(-c3ccccc3C(F)(F)F)cc12 | > 20 µM (inactive) |
| COc1cccc(Nc2ncc3nc(C)c(=O)n(C4CC4)c3n2)c1 | > 20 µM (inactive) |
| COCCn1c(=O)c(-c2ccccc2)nc2cnc(N3CCNCC3)nc21 | > 20 µM (inactive) |
| COc1ccc(CNc2ccnc(-c3ccc(N(C)C)cc3)n2)c(OC)c1 | > 20 µM (inactive) |
| O=C(c1ccco1)N1CCC[C@@]2(CCN(c3ccccc3)C2)C1 | > 20 µM (inactive) |
| COc1cccc(Cn2c(=O)c(-c3ccccc3)nc3cncnc32)c1 | > 20 µM (inactive) |
| CN(C)c1ccc(-c2cc(-n3ccnc3)ncn2)cc1 | > 20 µM (inactive) |
